Experiment in all cases: protein-binding microarray (PBM); PBM: ~300 nM protein, 6 mM HEPES pH 7.8, 80 mM KCl, 0.5 mM EDTA, 0.5 mM EGTA, 6% glycerol, 35 ng/ul poly-dIdC, 1% milk, 1 h, room temperature; Ap Aiptasia and Nv Nematostella (sea anemones) / Co Capsaspora / Aq Amphimedon (sponge) / Dm Drosophila / Hu human; RHD is the Rel homology domain; high values mean tight binding
Common to all, as to conditions: dsDNA, one strand shown

The target of assay [1] is T1, GST-Ap-NF-kB RHD (Exaiptasia pallida (Aiptasia), UniProt A0A913YAJ5 2-422).
T1 sequence: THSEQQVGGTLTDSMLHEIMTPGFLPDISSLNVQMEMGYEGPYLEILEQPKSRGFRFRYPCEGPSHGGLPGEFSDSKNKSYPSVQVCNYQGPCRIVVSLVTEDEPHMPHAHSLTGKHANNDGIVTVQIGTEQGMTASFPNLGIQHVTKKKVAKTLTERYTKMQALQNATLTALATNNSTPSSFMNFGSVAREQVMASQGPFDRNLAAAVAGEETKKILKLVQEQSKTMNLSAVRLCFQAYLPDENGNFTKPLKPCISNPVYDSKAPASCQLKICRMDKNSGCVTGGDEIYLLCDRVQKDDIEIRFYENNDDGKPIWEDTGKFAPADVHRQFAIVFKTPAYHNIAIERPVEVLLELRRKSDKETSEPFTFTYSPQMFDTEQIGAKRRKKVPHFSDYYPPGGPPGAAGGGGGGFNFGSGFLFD

Assay [2] deals with T2, GST-Nv-NF-kB (Cys allele) (Nematostella vectensis, UniProt E5G601 2-411).
T2 sequence: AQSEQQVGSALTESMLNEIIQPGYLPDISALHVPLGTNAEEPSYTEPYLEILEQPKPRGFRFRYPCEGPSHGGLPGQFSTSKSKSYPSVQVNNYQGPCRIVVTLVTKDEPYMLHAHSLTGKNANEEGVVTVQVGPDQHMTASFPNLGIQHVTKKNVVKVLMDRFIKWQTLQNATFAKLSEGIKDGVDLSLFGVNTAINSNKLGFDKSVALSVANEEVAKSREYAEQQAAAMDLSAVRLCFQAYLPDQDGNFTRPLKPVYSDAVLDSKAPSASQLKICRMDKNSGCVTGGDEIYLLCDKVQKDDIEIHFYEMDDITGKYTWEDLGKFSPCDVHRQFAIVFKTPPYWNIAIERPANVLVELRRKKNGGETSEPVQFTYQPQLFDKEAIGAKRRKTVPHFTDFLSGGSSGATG

The target of assay [3] is T3, GST-Co-NF-kB (Capsaspora owczarzaki, UniProt F1ARL5 200-546).
T3 sequence: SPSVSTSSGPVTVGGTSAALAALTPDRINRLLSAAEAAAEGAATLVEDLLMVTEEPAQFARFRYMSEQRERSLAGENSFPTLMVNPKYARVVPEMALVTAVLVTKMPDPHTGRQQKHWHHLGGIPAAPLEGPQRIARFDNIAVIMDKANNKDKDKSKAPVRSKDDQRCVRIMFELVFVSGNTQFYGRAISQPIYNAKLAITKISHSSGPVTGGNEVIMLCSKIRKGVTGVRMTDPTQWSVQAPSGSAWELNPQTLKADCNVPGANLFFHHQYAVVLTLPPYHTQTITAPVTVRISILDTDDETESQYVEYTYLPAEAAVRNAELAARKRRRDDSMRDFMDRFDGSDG

For assay [4], the target named is T4, GST-Dm-Relish (Drosophila melanogaster, UniProt Q94527 99-473).
T4 sequence: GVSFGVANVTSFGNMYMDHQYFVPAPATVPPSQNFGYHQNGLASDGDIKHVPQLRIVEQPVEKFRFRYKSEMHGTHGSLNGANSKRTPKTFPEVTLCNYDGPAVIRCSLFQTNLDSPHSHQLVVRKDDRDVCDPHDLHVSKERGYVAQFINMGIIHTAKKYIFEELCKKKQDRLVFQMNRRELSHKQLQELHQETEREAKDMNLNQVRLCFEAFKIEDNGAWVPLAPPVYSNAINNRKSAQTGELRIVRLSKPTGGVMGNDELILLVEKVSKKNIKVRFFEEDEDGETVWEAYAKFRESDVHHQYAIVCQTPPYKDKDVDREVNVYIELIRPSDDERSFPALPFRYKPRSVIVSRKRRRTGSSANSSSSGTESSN

For assay [5], the target named is T5, GST-Aq-NF-kB (Amphimedon queenslandica, UniProt A9Y5G7 2-389).
T5 sequence: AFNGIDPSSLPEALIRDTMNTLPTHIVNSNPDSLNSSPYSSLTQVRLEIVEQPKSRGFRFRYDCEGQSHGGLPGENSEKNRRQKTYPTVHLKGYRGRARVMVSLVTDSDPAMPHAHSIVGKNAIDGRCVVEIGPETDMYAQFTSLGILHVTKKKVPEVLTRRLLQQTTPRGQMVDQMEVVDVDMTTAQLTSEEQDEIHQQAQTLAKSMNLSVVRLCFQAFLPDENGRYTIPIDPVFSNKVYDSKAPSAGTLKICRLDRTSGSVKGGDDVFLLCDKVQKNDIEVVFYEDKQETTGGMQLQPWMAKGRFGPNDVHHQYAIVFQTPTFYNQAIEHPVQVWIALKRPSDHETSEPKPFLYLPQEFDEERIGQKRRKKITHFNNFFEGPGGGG

For the sequence “CCGATTAACATCAGGGGGTTAGATGATGTTAATCGGGTCTTGATTCGCTTGACGCTGCTG”, the binding signal worked out at 3.78 z-score in assay [1]; 2.99 z-score in assay [2]; 1.94 z-score in assay [3]; 4.34 z-score in assay [4]; 3.58 z-score in assay [5].
The like results for “CCGATTAACATCAAATCATCCCCTGATGTTAATCGGGTCTTGATTCGCTTGACGCTGCTG” were, in that order, 4.78 z-score, 5.38 z-score, 5.87 z-score, 4.06 z-score and 5.27 z-score.
As for “CCGATTAACATCAGTAATTCCCATGATGTTAATCGGGTCTTGATTCGCTTGACGCTGCTG”, the binding signal in assay [1] was 4.02 z-score; in assay [2], 4.3 z-score; in assay [3], 5.42 z-score; in assay [4], 7.23 z-score; in assay [5], 4.24 z-score.
For the sequence “CCGATTAACATCAGGGGGTCACCTGATGTTAATCGGGTCTTGATTCGCTTGACGCTGCTG”, the binding signal in assay [1] stood at 3.61 z-score; in assay [2], 2.23 z-score; in assay [3], 1.96 z-score; in assay [4], 6.03 z-score; in assay [5] it was 4.39 z-score.
Consider “CCGATTAACATCACGGGGGGTAATGATGTTAATCGGGTCTTGATTCGCTTGACGCTGCTG”, for which the binding signal was 4.02 z-score in assay [1]; 2.73 z-score in assay [2]; 6.28 z-score in assay [3]; 3.64 z-score in assay [4]; 3.77 z-score in assay [5].
With “CCGATTAACATCAGACAATTCCCTGATGTTAATCGGGTCTTGATTCGCTTGACGCTGCTG”, the binding signal in assay [1] came out at 3.02 z-score; in assay [2], 5 z-score; in assay [3], 2.28 z-score; in assay [4] it was 1.37 z-score; in assay [5], 4.77 z-score.
Take “CCGATTAACATCAAATATTCCCATGATGTTAATCGGGTCTTGATTCGCTTGACGCTGCTG”: the binding signal in assay [1] stood at 4.02 z-score; in assay [2], 4.31 z-score; in assay [3], 3.51 z-score; in assay [4], 2.7 z-score; in assay [5], 3.63 z-score.
The matching figures for “CCGATTAACATCAGGGATAACCCTGATGTTAATCGGGTCTTGATTCGCTTGACGCTGCTG”: 3.63 z-score, 3.77 z-score, 1.82 z-score, 4.42 z-score and 6.12 z-score.
The like results for “CCGATTAACATCAAATGACCCCCTGATGTTAATCGGGTCTTGATTCGCTTGACGCTGCTG” were, in that order, 4.25 z-score, 2.8 z-score, 2.98 z-score, 3.27 z-score and 4.02 z-score.
The matching figures for “CCGATTAACATCAAGTATTTCCCTGATGTTAATCGGGTCTTGATTCGCTTGACGCTGCTG”: 3.79 z-score, 5.18 z-score, 4.22 z-score, 5.66 z-score and 5.42 z-score.
For “CCGATTAACATCAAATAGGGAATTGATGTTAATCGGGTCTTGATTCGCTTGACGCTGCTG”, the binding signal in assay [1] worked out at 2.29 z-score; in assay [2] it was 5.11 z-score; in assay [3], 1.54 z-score; in assay [4] it was 1.32 z-score; in assay [5], 3.5 z-score.
As for “CCGATTAACATCAAAATTCCCAATGATGTTAATCGGGTCTTGATTCGCTTGACGCTGCTG”, the binding signal in assay [1] stood at 3.1 z-score; in assay [2], 4.95 z-score; in assay [3], 4.01 z-score; in assay [4] it was 5.17 z-score; in assay [5], 4.03 z-score.
“CCGATTAACATCACAAAACTCCCTGATGTTAATCGGGTCTTGATTCGCTTGACGCTGCTG”: the binding signal in assay [1] stood at 4.94 z-score; in assay [2] it was 6.58 z-score; in assay [3], 2.13 z-score; in assay [4] it was 5.41 z-score; in assay [5] it was 6.32 z-score.
The matching figures for “CCGATTAACATCAATGGGAAAATTGATGTTAATCGGGTCTTGATTCGCTTGACGCTGCTG”: 1.56 z-score, 4.28 z-score, 3.46 z-score, 1.25 z-score and 3.05 z-score.
Turning to “CCGATTAACATCAGGCAATTCCCTGATGTTAATCGGGTCTTGATTCGCTTGACGCTGCTG”, the binding signal was determined as 2.76 z-score in assay [1]; 5.17 z-score in assay [2]; 1.58 z-score in assay [3]; 2.03 z-score in assay [4]; 6.13 z-score in assay [5].
The matching figures for “CCGATTAACATCACTGGGAATTCTGATGTTAATCGGGTCTTGATTCGCTTGACGCTGCTG”: 3.23 z-score, 3.49 z-score, 3.79 z-score, 3.32 z-score and 2.67 z-score.
For “CCGATTAACATCAGGGAAATAACTGATGTTAATCGGGTCTTGATTCGCTTGACGCTGCTG”, the binding signal in assay [1] was determined as 2.57 z-score; in assay [2], 4.77 z-score; in assay [3], 3.96 z-score; in assay [4], 4.51 z-score; in assay [5], 6.11 z-score.
With “CCGATTAACATCACCGCCCCCCCTGATGTTAATCGGGTCTTGATTCGCTTGACGCTGCTG”, the binding signal in assay [1] worked out at 3.91 z-score; in assay [2] it was 4.65 z-score; in assay [3] it was 3.8 z-score; in assay [4], 4.88 z-score; in assay [5] it was 4.3 z-score.
The like results for “CCGATTAACATCAGGGAATGCACTGATGTTAATCGGGTCTTGATTCGCTTGACGCTGCTG” were, in that order, 1.84 z-score, 3.18 z-score, 1.11 z-score, 5.07 z-score and 4.84 z-score.
As to “CCGATTAACATCAGGGAATTCCATGATGTTAATCGGGTCTTGATTCGCTTGACGCTGCTG”, the binding signal in assay [1] was determined as 5.46 z-score; in assay [2] it was 6.55 z-score; in assay [3] it was 3.71 z-score; in assay [4], 7.15 z-score; in assay [5], 6.68 z-score.
Regarding “CCGATTAACATCAGGGAGTTACCTGATGTTAATCGGGTCTTGATTCGCTTGACGCTGCTG”, the binding signal is 4.03 z-score in assay [1]; 5.22 z-score in assay [2]; 2.38 z-score in assay [3]; 7.17 z-score in assay [4]; 7.22 z-score in assay [5].
The like results for “CCGATTAACATCAGAACATTCCCTGATGTTAATCGGGTCTTGATTCGCTTGACGCTGCTG” were, in that order, 2.94 z-score, 4.14 z-score, 2.6 z-score, 1.97 z-score and 5 z-score.
For “CCGATTAACATCACATGTTCCCCTGATGTTAATCGGGTCTTGATTCGCTTGACGCTGCTG”, the binding signal in assay [1] is 4.94 z-score; in assay [2], 5.26 z-score; in assay [3], 6.79 z-score; in assay [4], 3.04 z-score; in assay [5], 4.62 z-score.
The matching figures for “CCGATTAACATCAGGGGAGTACATGATGTTAATCGGGTCTTGATTCGCTTGACGCTGCTG”: 4.22 z-score, 2.88 z-score, 3.31 z-score, 6.35 z-score and 3.06 z-score.
The like results for “CCGATTAACATCACACCCCCCCCTGATGTTAATCGGGTCTTGATTCGCTTGACGCTGCTG” were, in that order, 4.42 z-score, 3.24 z-score, 5.16 z-score, 4.99 z-score and 4.16 z-score.
The matching figures for “CCGATTAACATCAGGGAATTCGATGATGTTAATCGGGTCTTGATTCGCTTGACGCTGCTG”: 3.01 z-score, 3.99 z-score, 2.25 z-score, 1.66 z-score and 3.01 z-score.
Turning to “CCGATTAACATCAGGGAAAATGATGATGTTAATCGGGTCTTGATTCGCTTGACGCTGCTG”, the binding signal in assay [1] stood at 2.8 z-score; in assay [2], 4.26 z-score; in assay [3] it was 3.42 z-score; in assay [4] it was 1.15 z-score; in assay [5] it was 3.05 z-score.
